Inconclusive results are not listed. Unmarked numbers belong to inactive results. The source made the active and inactive calls. The call rests on the fitted dose curve; in most records, active means well fitted inhibition curve with a large enough effect; inconclusive means small, poorly fitted or top-dose-only effect; inactive means flat fitted curve, though single readings scatter.
Legend:
[1] = system: HaCat; experiment: Cytotoxic Profiling of Annotated Libraries Using Quantitative High-Throughput Screening (AID 1296008); settings: Five cell lines viability, CellTiter-Glo ATP luminescence, 48-72 h; max response: hits give low values; further: potency means the concentration at half of the fitted maximal effect; on max response: on the % scale 0 is the no-effect control and ±100 the full control effect
Method in brief: (§1)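 Cytotoxicity was measured as CellTiter-Glo ATP luminescence, read after 10 min at room temperature. Compound treatment of the cells lasted 48 or 72 hr at 37 degrees Celsius in a qHTS format.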

[2] = system: KB-3-1; experiment: as above; settings: Five cell lines viability, CellTiter-Glo ATP luminescence, 48-72 h; max response: hits give low values
Method in brief: as §1

[3] = system: NIH3T3; experiment: as above; settings: Five cell lines viability, CellTiter-Glo ATP luminescence, 48-72 h; max response: hits give low values
Method in brief: as §1

[4] = system: HACAT; experiment: qHTS assay to identify novel small-molecules to repurpose for Merkel cell carcinoma treatment (AID 1296009); settings: MCC and control cell lines, CellTiter-Glo viability, 72 h; at 44.8 µM (top of the series) unless noted
Method in brief: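 After compound transfer in DMSO, plates were kept 72 hr at 37 degree celsius. Luminescent ATP signal from CellTiter-Glo served as viability measure, normalized against DMSO and no-cell controls.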
Further: nearly all actives have a fitted effect of over 60% in size.

`CCNc1nc(Nc2cc(F)c(C(=O)N3CCOCC3)cc2OC)ncc1C(F)(F)F` showed a max response [1] of 1.43%, a max response [2] of -21.3% and a max response [3] of -2.73%.

For `NC(=O)C1=CC2C3C=CC2C(OC3=O)O1` (stereo unspecified), the max response [1] was -28.3%, the max response [2] was 5.92% and the max response [3] was 3.24%.

In the case of `O=C(NCc1ccccc1)c1ccc2c(=O)n(-c3cccc(C(F)(F)F)c3)c(=S)[nH]c2c1`, the max response [1] is reported as -51.3%, the max response [2] is reported as -9.36% and the max response [3] is reported as -30.9%.

`C=C1[C@@H](OC(C)=O)CC[C@@]2(C)[C@@H](OC(C)=O)[C@H](OC(C)=O)C3=C(C)C[C@H](OC(=O)C(C)CC)[C@@H]([C@@H](OC(C)=O)[C@H]12)C3(C)C` (stereo partly specified) was tested, and the Potency [1] was 1.93 µM (active), the Potency [2] was 2.43 µM (active) and the Potency [3] was 5.44 µM (active).

With `C/C=C(\C)C(=O)O[C@@H]1[C@@H](C)[C@]2(O)[C@@H]3C=C(C)C(=O)[C@H]3CC(CO)=C[C@H]2C2C(C)(C)[C@@]21OC(=O)C(C)CC` (stereo partly specified) the outcome [1] was “inactive”, the max response [2] was 0.342% and the max response [3] was 4.54%. For the same molecule, the outcome [4] was “inactive [at 17.4 µM]”.

Molecule `C=C1C(=O)O[C@@H]2C[C@H](C)C3=CC(=O)[C@H](O)[C@@]3(C)C[C@H]12` has a max response [1] of 1.47%, a max response [2] of 7.17% and a max response [3] of -23.3%.

For `C=C1C(=O)OC2CC3(C)C(O)C(=O)C=C(C)C3CC12` (stereo unspecified), the max response [1] was 0.297%, the outcome [2] was “inactive” and the max response [3] was -22.8%.

In the case of `C=C1C(=O)OC2C1CCC1(C)C(O)CC=C(C)C21` (stereo unspecified), the outcome [1] is reported as “inactive”, the max response [2] is reported as 0.514% and the outcome [3] is reported as “inactive”. The outcome [4] was “inactive”.

In the case of `COc1nc2ccc(Br)cc2cc1[C@@H](c1ccccc1)[C@@](O)(CCN(C)C)c1cccc2ccccc12`, the max response [1] is reported as -2.21%, the max response [2] is reported as -1.57% and the Potency [3] is reported as 18.4 µM (active).

With `COc1cc(F)c(F)c(Nc2ccc(I)cc2F)c1NS(=O)(=O)C1(CC(O)CO)CC1` (stereo unspecified) the Potency [1] was 14.6 µM (active), the max response [2] was -14.8% and the Potency [3] was 5.17 µM (active).

In the case of `COC(=O)c1sccc1S(=O)(=O)Nc1ccc(Nc2ccccc2)cc1OC`, the outcome [1] is reported as “inactive”, the max response [2] is reported as -21.5% and the max response [3] is reported as 1.31%. The outcome [4] was “inactive”.

`C=C1C(=O)O[C@@H]2[C@H]1CCC(C)=C(CCC(=O)O)[C@@]2(C)O` was tested, and the max response [1] was 2.79%, the outcome [2] was “inactive” and the max response [3] was -62.1%.

`CCCCNc1ncc2c(-c3ccc(S(=O)(=O)N4CCOCC4)cc3)nn(C3CCC(O)CC3)c2n1` (stereo unspecified) was tested, and the Potency [1] was 6.51 µM (active), the Potency [2] was 11.6 µM (active) and the Potency [3] was 7.31 µM (active).

In the case of `CC(=O)OC1CC2(C)C(CCC(C)C23Cc2c(O)cc(CO)c(C=O)c2O3)C(C)(C)C1O` (stereo unspecified), the outcome [1] is reported as “inactive”, the max response [2] is reported as 1.75% and the max response [3] is reported as 1.46%. For the same molecule, the outcome [4] was “inactive [at 17.4 µM]”.

For `COc1ccc(-c2csc(NC(=O)[C@H]3CCCCN3S(=O)(=O)c3ccc(C)cc3)n2)cc1`, the outcome [1] was “inactive”, the max response [2] was -25.1% and the outcome [4] was “inactive”.

`O=C(Nc1ccc(-n2nc(C(F)(F)F)cc2C(F)(F)F)cc1)c1ccncc1F` was tested, and the max response [1] was 3.3% and the max response [3] was 2.03%.

For `CC(=O)C1=CCC2C3CC=C4CC(O)CC(O)C4(C)C3C(O)CC12C` (stereo unspecified), the max response [1] was 1.07% and the outcome [3] was “inactive”.

Work on `CC12CCC(OC3OC(CO)C(O)C(O)C3OC3OC(CO)C(O)C(O)C3O)CC1CCC1C2CCC2(C)/C(=C3/COC(=O)C3)CCC12O` (stereo unspecified) yielded a max response [1] of -19.3% and a max response [3] of -1.69%.

In the case of `O=C(C1CCCCC1)N(CCN1CCN(c2ccccc2O)CC1)c1ccccn1`, the outcome [1] is reported as “inactive”, the max response [2] is reported as -15.9% and the outcome [4] is reported as “inactive”.

With `O=c1nc(-c2ccccn2)sc2ccccc12` the outcome [1] was “inactive”, the max response [2] was 3.79% and the outcome [4] was “inactive”.

`Cc1cc(-c2cc(OC(=O)c3ccccc3)ccc2Cl)cc2nnc(Nc3ccc(OCCN4CCCC4)cc3)nc12` gave a max response [1] of 3.59% and a max response [3] of -28.4%.

For `CC[N+]1(C/C2=C/CCCCCC2)CCC(NC(=O)C2c3cc(Cl)ccc3Oc3ccc(Cl)cc32)CC1` (stereo unspecified), the max response [1] was -26% and the outcome [3] was “inactive”.

For `CCC(=O)N1CCOc2c(cc(-c3ccc(OC)c(OC)c3)cc2OC[C@H]2CCCN(C)C2)C1`, the max response [1] was 3.21% and the outcome [3] was “inactive”.

With `Cc1ccc(N2CCN(S(=O)(=O)N3CCCCC3)CC2)c(C)c1` the outcome [1] was “inactive”, the max response [2] was -2.41% and the max response [3] was 4.82%. For the same molecule, the outcome [4] was “inactive”.

`C[C@@H](c1ccc2nccn2c1)n1nnc2ncc(-c3cnn(C)c3)nc21` was tested, and the max response [1] was -13% and the max response [3] was -14.7%.

`C=C1CC[C@@H]2[C@](C)(CO)[C@H](O)CC[C@@]2(C)[C@@H]1C/C=C1/C(=O)OCC1OC(=O)/C(=C/CO)C(O)C[C@@H]1C(=C)CC[C@@H]2[C@](C)(CO)[C@H](O)CC[C@]21C` (stereo partly specified) was tested, and the outcome [1] was “inactive”, the outcome [2] was “inactive” and the outcome [4] was “inactive [at 17.4 µM]”.

From PubChem BioAssay (NCATS)
